# Assay results: PubChem BioAssay (NCI)
# Compounds without any hit were thinned out: in the full panel of roughly 83,000, 20% have a hit.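 Interpretation: 100, growth as untreated; towards 0, rising growth inhibition; 0, no net growth; 0 to -100, cell death. Compounds scoring below 10 were considered active.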 Values without a mark were called inactive. The source made the active and inactive calls.
# Test system: DU-145 prostate
# Assay: NCI-60 one-dose screen, 48 h (100 = growth as untreated, 0 = no growth, -100 = all killed)
# Settings: 10 µM unless noted
row,Structure (SMILES),growth
1,C#CC[C@@H]1C[C@]2(C)[C@H]3CC[C@@H]4[C@H]5[C@H](C(=C)C)CC[C@]5(C(=O)O)CC[C@@]4(C)[C@]3(C)CC[C@H]2C(C)(C)[C@H]1O,57.4%
2,Cc1ccc(-c2nc(C#N)c(S(=O)(=O)N(C)CCO)o2)cc1,90.2%
3,FC(F)(F)c1ccc2c(Nc3cccc(C4CC(c5ccccc5)=NN4c4ccc(Cl)cc4)c3)ccnc2c1 (stereo not drawn),47.7%
4,COc1ccc2nc(-c3ccc(OC)c(OC)c3)cc(-c3nnc(SCC(=O)Nc4ccc(/C(C)=N\O)cc4)n3-c3ccccc3)c2c1,83.1%

# Test system: K-562 leukemia
# Assay: as above
# Settings: 10 µM unless noted
row,Structure (SMILES),growth
1,CNCc1cccc2c1OCCOCCOCCN(CCN1CCOCC1)S(=O)(=O)c1ccc(cc1)-c1cnc(N)c(n1)C(=O)N2,12.6%
2,Cc1cnc(-c2ccc(-c3ccc(NC(=O)Nc4c(F)cc(F)cc4F)cc3F)c3c2C(=O)NC3)[nH]1,22.1%
3,Cc1cc(C)c(NC(=O)c2sc3nc4c(cc3c2N)CCCCCC4)c(C)c1,16.8%
4,O=C1NN(c2ccccc2)C(c2ccc3c(c2)OCO3)N2CCC[C@@H]12 (stereo partly drawn),93.8%
5,C=C1C(=O)O[C@H]2[C@H]1CC/C(COC(=O)CCCCCCCCC(=O)OC/C1=C/CC[C@@]3(C)O[C@H]3[C@H]3OC(=O)C(=C)[C@@H]3CC1)=C\CC[C@@]1(C)O[C@@H]21,1.49% (active)
6,COc1ccc(C2N(c3cc(OC)c(OC)c(OC)c3)C(=O)C2(F)F)cc1F (stereo not drawn),10.5%
7,C=C1C(=O)O[C@H]2[C@H]1CC/C(COC(=O)CCCCCCC(=O)OC/C1=C/CC[C@@]3(C)O[C@H]3[C@H]3OC(=O)C(=C)[C@@H]3CC1)=C\CC[C@@]1(C)O[C@@H]21,2.63% (active)
8,O=c1nc(-c2ccccc2)c2cc(-c3ccc(N4CCCC4)nc3)ccc2[nH]1,16.4%
9,O=C(Nc1nc(-c2ccccc2)cs1)c1cc(-c2ccc(Br)cc2)nc2ccccc12,24.3%
10,COc1ccc2nc3c(n2c1)C(=O)C(=O)c1ccccc1-3,-18.2% (active)
11,C=C1C(=O)O[C@H]2[C@H]1CCC(/C=N/c1ncc(Br)cc1N)=C\CC[C@@]1(C)O[C@@H]21,2.64% (active)
12,COC(=O)c1ccc(NC(=O)CSc2nc(-c3ccc(F)cc3)nc3ccccc23)cc1,81.2%
13,COc1ccc(C2C(c3ccccc3)C(=O)N2c2cc(OC)c(OC)c(OC)c2)cc1I (stereo not drawn),6.76% (active)
14,O=[N+]([O-])c1cccc(CN(Cc2cccc([N+](=O)[O-])c2O)c2ccccc2)c1O,60.5%
15,Nc1c(C(=O)Nc2ccccn2)sc2nc3c(cc12)CCCCCC3,7.85% (active)
16,C[C@]12CC[C@@H]3c4ccc(O)cc4CC[C@H]3[C@@H]1C[C@H](O)C2,19.7%
17,COCCOCCOCc1n(Cc2ccc3ccccc3c2)c2ccccc2[n+]1Cc1ccc2ccccc2c1,11%
18,COc1ccc(C(=O)c2cc(F)c(F)c(OC)c2F)cc1OC(=O)CCl,15.7%
19,Nc1cccc(C(=O)Nc2ccc3c(O)c(N=Nc4ccc(N=Nc5ccc(S(=O)(=O)O)cc5)cc4)c(S(=O)(=O)O)cc3c2)c1,76.2%
20,O=C(Nc1ccccc1)NS(=O)(=O)c1c[nH]c(=S)[nH]c1=O,103%
21,CC(C)CSc1nc(Nc2ccccc2)c(C#N)c(-c2ccc(F)cc2)n1,50.7%
22,CC(C)(C#N)c1cc(F)cc(C(=O)Nc2cc(Nc3ncccc3-c3ncnc4nc[nH]c34)ccc2F)c1,5.97% (active)
23,COc1c(O)cc2oc3cc(O[C@@H]4OC(C)[C@@H](O)[C@H](O)C4O)c(CC=C(C)C)c(O)c3c(=O)c2c1CC=C(C)C (stereo partly drawn),74.3%
24,O=C(CCCC(=O)Nc1ccc(-n2nnc3cc(Cl)c(Cl)cc32)cc1)Nc1ccc(-n2nnc3cc(Cl)c(Cl)cc32)cc1,54.8%
25,Cn1cc(-c2ccc3c(c2)ncn3-c2ccc(CC(=O)Nc3cc(C(C)(C)C)on3)cc2)cn1,9.77% (active)
26,CCC1S/C(=N\N=C(/C)c2ccc[nH]2)N(c2ccccc2)C1=O (stereo not drawn),72.8%
27,CC(=O)ON1CCCC(P(=O)(OCOC(=O)C(C)(C)C)OCOC(=O)C(C)(C)C)C1=O (stereo not drawn),3.72% (active)
28,Cc1cccc(C)c1Nc1nnc(-c2ccc(F)cc2)o1,118%
29,COc1ccc(C2=NN(c3ccc(S(N)(=O)=O)cc3)C(c3ccc(Cl)cc3)C2)c(O)c1 (stereo not drawn),23%
